# Assay results reported in the supplement of paper PMC8728848.
# Only a selection was taken, and the strongest signals are over-represented in it overall.
# B1: Agalectin (Anopheles gambiae) (protein)
# chain: MSNRPFTAKFPRYPENGDEVFIRGKLKDDAKSFSVNFCLPRPAQVAEHQTPPYIALHFKTIYDERDDTSRVVLNWKNLQWQQEEVLDNYWHVDRSQTFRVVFRLHEDCIKVFVNSVDHPPDYQFPVQLPLDQIESIELWDDVEHVEEISFRYDNGNSY
# Experiments:
# Experiment in all cases: glycan array binding signal (z-score within array); higher = stronger binding
# Settings in all cases: glycan notation: IUPAC condensed, linker removed
# [1] = biological target: Fuc(a1-2)Gal(b1-3)GlcNAc(b1-2)Man(a1-3)[Fuc(a1-2)Gal(b1-3)GlcNAc(b1-2)Man(a1-6)]Man(b1-4)GlcNAc(b1-4)GlcNAc
# Procedure, shortened: (§1)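 From the Consortium for Functional Glycomics database, 3228 arrays were curated, keeping only those whose protein sequence was available. Binding is given as a within-array Z-score averaged across arrays sharing a protein sequence and across linkers. Negative Z-scores can be read as non-binding.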
# [2] = biological target: Fuc(a1-2)Gal(b1-3)GlcNAc(b1-3)[Fuc(a1-2)Gal(b1-3)GlcNAc(b1-6)]GalNAc
# Procedure, shortened: as §1
# [3] = biological target: Fuc(a1-2)Gal(b1-4)GlcNAc(b1-3)Gal(b1-4)GlcNAc(b1-2)Man(a1-3)[Fuc(a1-2)Gal(b1-4)GlcNAc(b1-3)Gal(b1-4)GlcNAc(b1-2)Man(a1-6)]Man(b1-4)GlcNAc(b1-4)GlcNAc
# Procedure, shortened: as §1
# [4] = biological target: Fuc(a1-2)Gal(b1-4)GlcNAc(b1-3)[Fuc(a1-2)Gal(b1-4)GlcNAc(b1-6)]GalNAc
# Procedure, shortened: as §1
# [5] = biological target: Fuc(a1-2)Gal(b1-4)GlcNAc6S
# Procedure, shortened: as §1
# [6] = biological target: Fuc(a1-2)Gal6S(b1-3)GlcNAc6S
# Procedure, shortened: as §1
# [7] = biological target: Fuc(a1-2)[GalNAc(a1-3)]Gal(b1-4)GlcNAc(b1-6)GalNAc
# Procedure, shortened: as §1
# [8] = biological target: Fuc(a1-2)[GalNAc(a1-3)]Gal(b1-4)[Fuc(a1-3)]GlcNAc(b1-3)GalNAc
# Procedure, shortened: as §1
# Fuc(a1-3)GlcNAc = biological target: Fuc(a1-3)GlcNAc
# Procedure, shortened: as §1
# [9] = biological target: Fuc(a1-3)[Gal(b1-4)]Glc6S
# Procedure, shortened: as §1
# [10] = biological target: Fuc(a1-3)[Gal(b1-4)]GlcNAc6S
# Procedure, shortened: as §1
# [11] = biological target: Fuc(a1-3)[Gal3S(b1-4)]GlcNAc6S
# Procedure, shortened: as §1
# [12] = biological target: Gal(a1-3)Gal(b1-4)[Fuc(a1-3)]GlcNAc
# Procedure, shortened: as §1
# Gal(b1-3)GalNAc = biological target: Gal(b1-3)GalNAc
# Procedure, shortened: as §1
# [13] = biological target: Gal(b1-3)GalNAc(a1-3)[Fuc(a1-2)]Gal(b1-4)Glc
# Procedure, shortened: as §1
# [14] = biological target: Gal(b1-3)GlcNAc(b1-2)Man(a1-3)[Gal(b1-3)GlcNAc(b1-2)Man(a1-6)]Man(b1-4)GlcNAc(b1-4)GlcNAc
# Procedure, shortened: as §1
# [15] = biological target: Gal(b1-3)GlcNAc(b1-3)Gal(b1-4)GlcNAc
# Procedure, shortened: as §1
# [16] = biological target: Gal(b1-3)GlcNAc(b1-3)Gal(b1-4)GlcNAc(b1-2)[Gal(b1-3)GlcNAc(b1-3)Gal(b1-4)GlcNAc(b1-6)]Man(a1-6)[Gal(b1-3)GlcNAc(b1-3)Gal(b1-4)GlcNAc(b1-2)Man(a1-3)]Man(b1-4)GlcNAc(b1-4)[Fuc(a1-6)]GlcNAc
# Procedure, shortened: as §1
# [17] = biological target: Gal(b1-3)GlcNAc(b1-6)[Gal(b1-3)]GalNAc
# Procedure, shortened: as §1
# Gal(b1-3)GlcNAc6S = biological target: Gal(b1-3)GlcNAc6S
# Procedure, shortened: as §1
# [18] = biological target: Gal(b1-3)[Neu5Ac(b2-6)]GalNAc
# Procedure, shortened: as §1
# [19] = biological target: Gal(b1-4)GlcNAc(b1-2)Man(a1-6)[GlcNAc(b1-2)Man(a1-3)]Man(b1-4)GlcNAc(b1-4)GlcNAc
# Procedure, shortened: as §1
# [20] = biological target: Gal(b1-4)GlcNAc(b1-3)Gal(b1-4)GlcNAc(b1-3)Gal(b1-4)GlcNAc(b1-2)Man(a1-3)[Gal(b1-4)GlcNAc(b1-3)Gal(b1-4)GlcNAc(b1-3)Gal(b1-4)GlcNAc(b1-2)Man(a1-6)]Man(b1-4)GlcNAc(b1-4)GlcNAc
# Procedure, shortened: as §1
# [21] = biological target: Gal(b1-4)GlcNAc(b1-3)Gal(b1-4)GlcNAc(b1-3)Gal(b1-4)GlcNAc(b1-3)Gal(b1-4)GlcNAc(b1-2)Man(a1-3)[Gal(b1-4)GlcNAc(b1-3)Gal(b1-4)GlcNAc(b1-3)Gal(b1-4)GlcNAc(b1-3)Gal(b1-4)GlcNAc(b1-2)Man(a1-6)]Man(b1-4)GlcNAc(b1-4)[Fuc(a1-6)]GlcNAc
# Procedure, shortened: as §1
# [22] = biological target: Gal(b1-4)GlcNAc(b1-3)Gal(b1-4)GlcNAc(b1-3)Gal(b1-4)GlcNAc(b1-3)Gal(b1-4)GlcNAc(b1-2)[Gal(b1-4)GlcNAc(b1-3)Gal(b1-4)GlcNAc(b1-3)Gal(b1-4)GlcNAc(b1-3)Gal(b1-4)GlcNAc(b1-6)]Man(a1-6)[Gal(b1-4)GlcNAc(b1-3)Gal(b1-4)GlcNAc(b1-3)Gal(b1-4)GlcNAc(b1-3)Gal(b1-4)GlcNAc(b1-2)Man(a1-3)]Man(b1-4)GlcNAc(b1-4)[Fuc(a1-6)]GlcNAc
# Procedure, shortened: as §1
# [23] = biological target: Gal(b1-4)GlcNAc(b1-3)GalNAc
# Procedure, shortened: as §1
# Gal(b1-6)Gal = biological target: Gal(b1-6)Gal
# Procedure, shortened: as §1
binder,measurement,setting,value
B1,glycan array binding signal (z-score),[1],5.71
same,glycan array binding signal (z-score),[2],4.19
same,glycan array binding signal (z-score),[3],-0.148
same,glycan array binding signal (z-score),[4],-0.321
same,glycan array binding signal (z-score),[5],-0.769
same,glycan array binding signal (z-score),[6],-0.208
same,glycan array binding signal (z-score),[7],0.074
same,glycan array binding signal (z-score),[8],-0.12
same,glycan array binding signal (z-score),Fuc(a1-3)GlcNAc,-1.07
same,glycan array binding signal (z-score),[9],-0.632
same,glycan array binding signal (z-score),[10],0.34
same,glycan array binding signal (z-score),[11],-0.759
same,glycan array binding signal (z-score),[12],-0.066
same,glycan array binding signal (z-score),Gal(b1-3)GalNAc,-0.47
same,glycan array binding signal (z-score),[13],-0.559
same,glycan array binding signal (z-score),[14],1.66
same,glycan array binding signal (z-score),[15],-0.854
same,glycan array binding signal (z-score),[16],3.14
same,glycan array binding signal (z-score),[17],-1.37
same,glycan array binding signal (z-score),Gal(b1-3)GlcNAc6S,-1.14
same,glycan array binding signal (z-score),[18],0.408
same,glycan array binding signal (z-score),[19],-0.688
same,glycan array binding signal (z-score),[20],2.89
same,glycan array binding signal (z-score),[21],3.26
same,glycan array binding signal (z-score),[22],-0.07
same,glycan array binding signal (z-score),[23],-0.509
same,glycan array binding signal (z-score),Gal(b1-6)Gal,-1.18
